Source: ChEMBL document CHEMBL4513146, “CO-ADD screening of Karazin Kharkiv National University (Ukraine) compounds”
Measured potencies and affinities stand elsewhere.

Legend:
Klebsiella pneumoniae = conditions: Concentration 32 ug.mL-1;; ASSAY_TEST Inhibition of Bacterial Growth; detection method Absorption (OD600); MEDIA CAMHB; plate type 384well; NBS; CORNING #3640; time 18 hr
Candida albicans = conditions: Concentration 32 ug.mL-1; ASSAY_TEST Inhibition of Fungal Growth; detection method Absorption (OD530)
Cryptococcus neoformans = conditions: Concentration 32 ug.mL-1; ASSAY_TEST Inhibition of Fungal Growth; detection method Resazurin; Absorption (OD600-OD570); plate type 384well; NBS; CORNING #3640

Compound	Inhibition (Klebsiella pneumoniae)	Inhibition (Candida albicans)	Inhibition (Cryptococcus neoformans)
COc1cccc(Oc2nccn3c(=O)n(CC(=O)Nc4ccc(Br)cc4F)nc23)c1	17.17%	0.55%	-10.01%
CC(C)c1nnc2c(=O)n(CC(=O)Nc3ccc(Cl)c(Cl)c3)c3ccccc3n12	5.02%	3.27%	-9.31%
C=Cc1ccc(CN(c2ccc3c(c2)OCO3)S(=O)(=O)c2ccc3nncn3c2)cc1	11.26%	1.71%	-6.68%
O=S(=O)(c1ccc2nncn2c1)N(Cc1cc(F)cc(F)c1)c1cc(F)cc(F)c1	-2.94%	0.05%	-3.18%
CCOC(=O)c1cccc(NC(=O)CSc2nc3ccccc3n3c(C(C)C)nnc23)c1	16.4%	0.96%	-15.16%
CCOC(=O)C1CCCN(C(=O)Cn2nc3n(CC(C)C)c(=O)c4sccc4n3c2=O)C1 (stereo not drawn)	8.18%	-1.48%	-14.07%
Cc1c(Cl)cccc1-n1ccn2c(=O)n(Cc3c(F)cccc3Cl)nc2c1=O	1.26%	11.96%	-12.75%
COc1ccc(-c2cc3c4nn(CC(=O)Nc5ccc6c(c5)OCO6)c(=O)n4ccn3n2)cc1	2.73%	15.19%	-14.04%
CCC(Sc1nnc2c(=O)n(-c3cccc(OC)c3)ccn12)C(=O)Nc1cc(OC)ccc1OC (stereo not drawn)	1.63%	1.95%	-10.37%
CCOC(=O)c1ccc(NC(=O)Cn2nc3ccc(SC(C)(C)C)nn3c2=O)cc1	7.26%	5.28%	-37.99%
CC(=O)c1ccc(N2CCN(C(=O)CCc3nnc4c5cc(-c6ccccc6)nn5ccn34)CC2)cc1	14.87%	3.08%	-8.28%
COc1cccc(Sc2nc3ccccc3n3c(=O)n(CC(=O)Nc4cccc(F)c4)nc23)c1	12.26%	-1.78%	-25.49%
COc1ccccc1-n1ccn2c(SCc3ccc(Cl)cc3)nnc2c1=O	8.98%	1.6%	-13.63%
O=C(Cn1nc2c(Sc3cccc(F)c3)nccn2c1=O)Nc1ccc(F)c(Cl)c1	-2.81%	9.34%	-8.73%
CCOc1ccccc1NC(=O)Cn1nc2c(Oc3cccc(OC)c3)nccn2c1=O	8.86%	0.7%	-8.27%
CC(C)(C)Sc1ccc2nn(CC(=O)Nc3ccccc3C(F)(F)F)c(=O)n2n1	13.7%	0.56%	-20.81%
CCCn1c(=O)c2sccc2n2c(=O)n(CC(=O)c3cc(C)ccc3C)nc12	9.58%	6.28%	-24.9%
Cc1ccc(CNC(=O)Cn2nc3c(Oc4ccccc4C)nccn3c2=O)cc1	12.47%	1.06%	-7.58%
Cc1ccc(-n2ccn3c(SCC(N)=O)nnc3c2=O)cc1C	20.66%	1.07%	-10.4%
O=c1c2sccc2n2c(=O)n(Cc3cccc(C(F)(F)F)c3)nc2n1Cc1cccs1	15.22%	35.9%	-33.79%
COc1ccc(NC(=O)Cn2nc3c(N4CCOCC4)nccn3c2=O)c(OC)c1	20.77%	0.63%	-16.42%

Compound	Inhibition (Klebsiella pneumoniae)	Inhibition (Candida albicans)	Inhibition (Cryptococcus neoformans)
COc1ccc(-c2cc3c4nnc(SCC(=O)Nc5ccc(C)cc5Cl)n4ccn3n2)cc1	11.06%	0.54%	-30.51%
COc1ccc(-c2cc3c4nnc(SCC(=O)Nc5cc(F)ccc5C)n4ccn3n2)cc1	-19.37%	1.81%	-16.34%
Cc1ccccc1N1CCN(c2nccn3c(=O)n(CC(=O)Nc4cccc(C(C)C)c4)nc23)CC1	0.34%	19.66%	-7.69%
Cc1[nH]c2ccccc2c1C(=O)CSc1nnc2c(=O)n(-c3ccc(Br)cc3)ccn12	4.84%	1.31%	-12.52%
COc1cc(NC(=O)CSc2nnc3c(=O)n(-c4cccc(F)c4)ccn23)cc(OC)c1	4.95%	13.47%	-8.34%
CC(C)Cn1c(=O)c2sccc2n2c(=O)n(Cc3ccc(Cl)cc3)nc12	2.18%	-1.9%	-15.45%
Cc1nnc2c(S(=O)(=O)N(Cc3cccc(F)c3)c3cccc(F)c3)cccn12	14.45%	2.41%	-6.64%
CCOC(=O)c1ccc(NC(=O)Cn2nc3ccc(Sc4ccccc4)nn3c2=O)cc1	5.75%	4.06%	-9.53%
Cc1cc(C)c(NC(=O)Cn2nc3ccc(SC4CCCCC4)nn3c2=O)c(C)c1	7.83%	19.78%	-14.71%
COc1ccc(CNC(=O)Cn2nc3c4cc(-c5ccc(Cl)cc5)nn4ccn3c2=O)cc1	11.83%	1.19%	-27.86%
CCCCn1c(=O)c2sccc2n2c(=O)n(CC(=O)NC(C)CC)nc12 (stereo not drawn)	-2.58%	3.27%	-15.7%
Cc1nnc2c(S(=O)(=O)N(Cc3cccc(F)c3)c3ccc(C(C)C)cc3)cccn12	9.6%	6.76%	-6.4%
CCc1nnc2c(SCC(=O)Nc3ccc(Cl)cc3)nc3ccccc3n12	3.4%	9.64%	-3.51%
CSc1cccc(NC(=O)Cn2nc3ccc(C(=O)NCc4ccccc4)cn3c2=O)c1	7.41%	7.13%	-20.24%
Cc1cc2nn(CC(=O)Nc3ccc(Cl)cc3)c(=O)n2c(Nc2ccc(F)c(C)c2)n1	19.07%	3.54%	-11.52%
Cc1nnc2c(S(=O)(=O)N(Cc3ccc(F)cc3)c3ccc(Cl)cc3)cccn12	5.76%	4.67%	-7.17%
O=C(Cn1nc2c(SCc3ccc(Cl)cc3)nccn2c1=O)N1CCN(c2ccccc2)CC1	2.24%	4.87%	-2.91%
COc1ccc(-c2cc3c4nnc(SCC(=O)NCc5ccc(Cl)cc5)n4ccn3n2)cc1	6.35%	-0.75%	-28.86%
COc1cc(-c2nnc3c(=O)n(Cc4ccc(Cl)cc4)ccn23)cc(OC)c1OC	11.02%	-0.08%	-21.41%
O=c1c2sccc2n2c(=O)n(Cc3ccccc3F)nc2n1CCc1ccccc1	8.76%	0.77%	-30.71%
COc1cccc(-n2ccn3c(SCC(=O)c4ccc(Br)cc4)nnc3c2=O)c1	9.61%	5.24%	-5.95%

Compound	Inhibition (Klebsiella pneumoniae)	Inhibition (Candida albicans)	Inhibition (Cryptococcus neoformans)
Cc1oc(-c2cccc(Cl)c2)nc1CSc1nc2ccccc2n2c(C)nnc12	5.28%	6.15%	-6.37%
Cc1cc(C)cc(N(Cc2cc(C)ccc2C)S(=O)(=O)c2cccn3c(C)nnc23)c1	4.69%	1.02%	-8.76%
COc1cccc(-n2ccn3c(SCc4cccc(F)c4)nnc3c2=O)c1	9.47%	1.25%	-9.96%
Cc1ccc(NC(=O)Cn2nc3c4cc(-c5ccc(C)c(C)c5)nn4ccn3c2=O)cc1	12.57%	8.44%	-14.13%
Cc1cc2nn(CC(=O)Nc3cc(F)cc(F)c3)c(=O)n2c(Nc2ccccc2C)n1	6.94%	0.1%	-12.73%
COc1ccc(NC(=O)Cn2nc3c(N4CC(C)CC(C)C4)nccn3c2=O)c(OC)c1 (stereo not drawn)	17.76%	1.51%	-7.52%
CC(C)c1nnc2c(=O)n(CC(=O)Nc3ccccc3)c3ccccc3n12	14.31%	3.67%	-25.44%
COc1ccc(-c2cc3c4nn(CC(=O)Nc5ccccc5Cl)c(=O)n4ccn3n2)cc1	4.39%	6.88%	-15.65%
COc1ccc(NC(=O)Cn2nc3ccc(SC4CCCCC4)nn3c2=O)cc1OC	8.74%	4.98%	-24.6%
O=c1c2nn(Cc3ccccc3Cl)c(=O)n2ccn1-c1ccccc1	1.78%	1.76%	-8.76%
CCOC(=O)c1ccccc1NC(=O)Cn1nc2c(Sc3ccccc3)nccn2c1=O	9.77%	-1.59%	-6.53%
CSc1cccc(NC(=O)Cn2nc3c(Oc4ccccc4C)nccn3c2=O)c1	7.38%	-0.96%	-9.56%
O=C(CSc1nc2ccccc2n2cnnc12)Nc1ccc2c(c1)OCO2	0.58%	2.55%	-24.91%
CCCc1ccc(S(=O)(=O)Nc2ccc3nncn3n2)cc1	8.2%	1.65%	-5.43%
CCCn1c(=O)c2sccc2n2c(=O)n(Cc3ccc(Cl)cc3)nc12	4.43%	0.41%	-22.99%
COc1cccc(NC(=O)Cn2c(=O)c3nnc(C(C)C)n3c3ccccc32)c1	16.14%	3.17%	-13.4%
Cn1c(=O)c2ccc(C(=O)NC3CCCCC3)cc2n2c(=O)n(CC#N)nc12	3.72%	1.15%	-18.77%
Cc1ccc(-n2ccn3c(=O)n(Cc4ccc(F)cc4)nc3c2=O)cc1C	10.23%	1.58%	-18.28%
COc1ccc(N2CCN(C(=O)Cn3nc4c(Oc5cccc(C)c5C)nccn4c3=O)CC2)cc1	15.7%	-0.29%	-13.03%
